# Measurements published in PubChem BioAssay (Tox21).
# Results filed as inconclusive are left out. A number with no mark means an inactive call. The call rests on the fitted dose curve.
# Experiment: qHTS assay to identify small molecule agonists of H2AX - cell viability counter screen (AID 1224847); further: top concentration of the series differs between compounds; nearly all actives have a fitted effect of over 30% in size
# Details: CHO-K1 viability, CellTiter-Glo luminescence, 3 h; series mostly up to 154 µM; activity change, negative = cytotoxicity: at the top concentration
# Text: National Center for Advancing Translational Sciences [NCATS]
# NIH Chemical Genomics Center [NCGC]
# U.S. Environmental Protection Agency [EPA]
# National Institutes of Environmental Health Sciences [NIEHS]
# National Toxicology Program [NTP]
# U.S. Food and Drug Administration [FDA]
# HTRF phospho-H2AX (Ser139) assay (Cisbio Bioassays, US) enables the quantitative detection of the histone variant H2AX when phosphorylated on serine 139. When double-stranded DNA breaks, either by ionizing radiation or endogenous physiological processes, H2AX becomes phosphorylated at Ser139. This phospho-Ser139 serves as a sensitive biomarker for the detection of such breaks, localizing the site of DNA repair. So, HTRF phospho-H2AX Ser139 is a pertinent assay to study genome stability, the cell cycle, DNA repair, and it serves as a biomarker for cancer, and to understand aging. Wild type CHO-K1 cells were used to identify the inducers of Phospho-H2AX Ser 139 from the Tox21 compound collections. Also cytotoxicity of the Tox21 10K compound library against the CHO-K1 cell line was tested by measuring the cell viability using CellTiter-Glo assay (Promega, Madison, WI).
# Tox21 Assay Protocol Summary:
# The CHO-K1 cells suspended in culture medium containing 10% FBS were dispensed at 1000 cells/ 3 ul/well in 1536-well white wall/solid bottom plates (Greiner Bio-One North America, NC) using a Multidrop Combi (Thermo Fisher Scientific Inc., Waltham, MA). After the assay plates were incubated at 37C overnight, 23 nl of compounds at 15 concentrations (from 5-48 columns) or positive control (from 1 to 4 columns) were transferred to the assay plates using a Pintool station (Wako, San Diego, CA) into each well resulting in a final DMSO concentration of 0.76%. After 3hr incubation at 37C, 3 uL/well CellTiter-Glo luminescent cell viability reagent (Promega Corporation, Madison, WI) was added using a Flying Reagent Dispenser (FRD) (Aurora Discovery, CA). After incubation at room temperature for 30 min, the luminescence intensity was read using a ViewLux plate reader (PerkinElmer, Waltham, MA).
# On the % scale 0 is the no-effect control and ±100 the full control effect.
row,Compound,"activity change, negative = cytotoxicity"
1,CCc1c2c(nc3ccc(OC(=O)N4CCC(N5CCCCC5)CC4)cc13)-c1cc3c(c(=O)n1C2)COC(=O)[C@]3(O)CC,1.85% [at 70.9 µM]
2,Cc1nc2ccccn2c(=O)c1CCN1CCC(C(=O)c2ccc(F)cc2)CC1,-4.82% [at 70.9 µM]
3,CC(=O)CC(c1ccc([N+](=O)[O-])cc1)c1c(O)c2ccccc2oc1=O (stereo not given),2.5% [at 70.9 µM]
4,CC1(C)O[C@@H]2C[C@H]3[C@@H]4CCC5=CC(=O)C=C[C@]5(C)[C@H]4[C@@H](O)C[C@]3(C)[C@]2(C(=O)CO)O1,-1.59% [at 70.9 µM]
5,C[C@]12CCC(=O)C=C1C=C[C@@H]1[C@@H]2CC[C@@]2(C)[C@H]1CC[C@@]21CCC(=O)O1,-6.64% [at 70.9 µM]
6,O=C(CS)OCCOC(=O)CS,-7.17%
7,CC(=O)OCC(=O)[C@@]12OC(C)(C)O[C@@H]1C[C@H]1[C@@H]3C[C@H](F)C4=CC(=O)C=C[C@]4(C)[C@@]3(F)[C@@H](O)C[C@@]12C,-1.45% [at 70.9 µM]
8,N#C/C(=C1\SCC(c2ccccc2Cl)S1)n1ccnc1 (stereo not given),0.465% [at 70.9 µM]
9,CC(=N\O)/C(C)=N/O,-1.38%
10,CCCOc1ccc(S(=O)(=O)N2CCN(CC)CC2)cc1-c1nc2c(CC)n(Cc3ccccn3)nc2c(=O)[nH]1,8.93%
11,CC1(C)C2=CCCC(C)(C)[C@]23CC[C@H]1C3,-9.81%
12,CC(=O)[C@H]1CC[C@H]2[C@@H]3C[C@H](C)C4=CC(=O)CC[C@]4(C)[C@H]3[C@@H](O)C[C@]12C,-1.78% [at 70.9 µM]
13,N#C[C@@H]1C[C@@H]2C[C@@H]2N1C(=O)[C@@H](N)C12CC3CC(CC(O)(C3)C1)C2,0.0825% [at 70.9 µM]
14,NC(=O)N(O)[C@@H]1COc2cc(OCc3ccccc3)ccc21,-4.63%
15,OC(CCCN1CCCCC1)(c1ccccc1)c1ccccc1,-8.55% [at 70.9 µM]
16,CCOC(=O)c1ccccc1OC,0.802%
17,CCCOCCOCCO,1.84%
18,c1cnc2c(n1)CCCC2,4.54%
19,C[N+]1(C)CCC(=C(c2ccccc2)c2ccccc2)CC1,-3.96% [at 70.9 µM]
20,CO[Si](C)(OC)OC,4.52%

row,Compound,"activity change, negative = cytotoxicity"
1,C/C=C(\C)C(=O)OCCC(C)CCC=C(C)C (stereo not given),-2.88%
2,COc1cc2[nH]c(=O)[nH]c(=O)c2cc1OC,0.404% [at 70.9 µM]
3,c1ccc(COCc2ccccc2)cc1,4.63%
4,CO[C@H]1O[C@H](CO)[C@@H](O)[C@H](O)[C@H]1O,1.36%
5,CC(=O)OCC(=O)[C@H]1CC[C@H]2[C@@H]3CCC4=CC(=O)CC[C@]4(C)[C@H]3CC[C@]12C,-12.5% [at 70.9 µM]
6,CCC(C)(O)CCC=C(C)C (stereo not given),-1.9%
7,O=S1OCCO1,2.63%
8,CCCCCCCCCCCC[N+](C)(C)CCCS(=O)(=O)[O-],-4.53%
9,O=C(O)c1snc(Cl)c1Cl,0.0327%
10,O=C(/C=C/c1ccccc1)OCCCc1ccccc1,-10.6%
11,CCC(C(=O)OCCN(CC)CC)c1ccccc1 (stereo not given),4.76% [at 70.9 µM]
12,C=CC(C)=CCC=C(C)C,0.254%
13,CCCCC(CC)COC(=O)COc1ccc(Cl)cc1C (stereo not given),2.25%
14,Cc1ccc(S)cc1,-0.993%
15,Cc1cc(O)c2c(O)c3c(O)cccc3cc2c1,-0.596% [at 70.9 µM]
16,C/C(=N/NC(=O)c1ccncc1)C(=O)O,4.05% [at 70.9 µM]
17,COC(=O)c1cc(Cl)ccc1NS(=O)(=O)C(F)(F)F,-1.61% [at 70.9 µM]
18,COC(=O)CC(=O)C(C)(C)C,1.79%
19,Cc1cc(OI)c(C(C)C)cc1-c1cc(C(C)C)c(OI)cc1C,-1.12% [at 70.9 µM]
20,CC1=CC(=O)CC(C)(C)C1(O)/C=C/C(C)=C\C(=O)O (stereo not given),1.25%
